{
  "source": "PubChem BioAssay",
  "note": "Values joined by “and” are separate entries in the source; they are usually repeats but may differ in a detail not shown here. Equal values may be shown once. Peptide text beside a SMILES is read from it.",
  "data": [
    {"experiment": "EMT-state selective cytotoxicity in co-culture – imaging, PC-3E GFP, TEM4-18 mCherry, primary screen (AID 1345086);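 note: cells exposed to compound for 72 h before imaging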", "conditions": "PC-3E GFP / TEM4-18 mCherry co-culture, imaging cell counts; measured here: epithelial PC-3E GFP cell survival; at 1 µM", "values": [
      {"smiles": "O=C(Nc1ccc([N+](=O)[O-])cc1Cl)c1cc(Cl)ccc1O", "normalised cell number": 0.36},
      {"smiles": "CNC[C@H](O)c1cccc(O)c1", "normalised cell number": 0.85},
      {"smiles": "O=NN(CCCl)C(=O)NCCCl", "normalised cell number": 1.15},
      {"smiles": "COc1ccnc(CS(=O)c2nc3ccc(OC(F)F)cc3[nH]2)c1OC", "note": "(stereo unspecified)", "normalised cell number": 1.3},
      {"smiles": "COc1ccc2cc3[n+](cc2c1OC)CCc1cc2c(cc1-3)OCO2", "normalised cell number": 0.85},
      {"smiles": "CN(Cc1cc(Br)cc(Br)c1N)C1CCCCC1", "normalised cell number": 0.99},
      {"smiles": "O=C(NC(Cc1cc(=O)[nH]c2ccccc12)C(=O)O)c1ccc(Cl)cc1", "note": "(stereo unspecified)", "normalised cell number": 0.89},
      {"smiles": "NC(=O)NO", "normalised cell number": 1.01},
      {"smiles": "Cc1ccc(S(=O)(=O)NC(=O)NN2CC3CCCC3C2)cc1", "note": "(stereo unspecified)", "normalised cell number": 1.15},
      {"smiles": "OC[C@H]1O[C@@H](O[C@@H]2[C@@H](CO)O[C@](O)(CO)[C@H]2O)[C@H](O)[C@@H](O)[C@H]1O", "normalised cell number": 1.03},
      {"smiles": "NNc1nncc2ccccc12", "normalised cell number": 1.13},
      {"smiles": "CCOC(=O)C(C)(C)Oc1ccc(Cl)cc1", "normalised cell number": 1.28},
      {"smiles": "CC(=O)Oc1ccccc1C(=O)O", "normalised cell number": 1.28},
      {"smiles": "NC(=O)c1ncn([C@@H]2O[C@H](CO)[C@@H](O)[C@H]2O)n1", "normalised cell number": 1.31},
      {"smiles": "CN(C)c1ccc(C(=C2C=CC(=[N+](C)C)C=C2)c2ccc(N(C)C)cc2)cc1", "normalised cell number": 0.14},
      {"smiles": "Cn1cnc2c1c(=O)[nH]c(=O)n2C", "normalised cell number": 0.96},
      {"smiles": "COc1ccc(CCN(C)CCCC(C#N)(c2ccc(OC)c(OC)c2)C(C)C)cc1OC", "note": "(stereo unspecified)", "normalised cell number": 1.17},
      {"smiles": "O=c1oc2c(O)c(O)cc3c(=O)oc4c(O)c(O)cc1c4c23", "normalised cell number": 0.85},
      {"smiles": "CN(C)CCc1c[nH]c2ccc(CS(=O)(=O)N3CCCC3)cc12", "normalised cell number": 0.96},
      {"smiles": "COc1cc([C@H]2Oc3cc([C@H]4Oc5cc(O)cc(O)c5C(=O)[C@@H]4O)ccc3O[C@@H]2CO)ccc1O", "normalised cell number": 0.9},
      {"smiles": "C/C=C(/C(=C/C)c1ccc(O)cc1)c1ccc(O)cc1", "normalised cell number": 1.12},
      {"smiles": "O=C(O)c1cn(-c2ccc(F)cc2)c2cc(N3CCNCC3)c(F)cc2c1=O", "normalised cell number": "1.1 and 0.99"},
      {"smiles": "CN1C(C(=O)Nc2ccccn2)=C(O)c2sccc2S1(=O)=O", "normalised cell number": 1.14},
      {"smiles": "COC(=O)Nc1nc2ccc(S(=O)c3ccccc3)cc2[nH]1", "note": "(stereo unspecified)", "normalised cell number": 0.97},
      {"smiles": "NCC1CCC(C(=O)O)CC1", "note": "(stereo unspecified)", "normalised cell number": 1},
      {"smiles": "NC(CO)C(=O)NNCc1ccc(O)c(O)c1O", "note": "(stereo unspecified)", "normalised cell number": 1.12},
      {"smiles": "Nc1nc(=S)c2[nH]cnc2[nH]1", "normalised cell number": 0.83},
      {"smiles": "O=c1c(-c2ccc(O)cc2)coc2cc(O)cc(O)c12", "normalised cell number": 0.96},
      {"smiles": "CC1(C)NC(=O)N(c2ccc([N+](=O)[O-])c(C(F)(F)F)c2)C1=O", "normalised cell number": 1.25},
      {"smiles": "C1CCC(C(CC2CCCCN2)C2CCCCC2)CC1", "note": "(stereo unspecified)", "normalised cell number": 1.13},
      {"smiles": "N[C@@H](Cc1ccc(O)c(O)c1)C(=O)O", "normalised cell number": 1.01},
      {"smiles": "Cc1oncc1C(=O)Nc1ccc(C(F)(F)F)cc1", "normalised cell number": 1.34},
      {"smiles": "NS(=O)(=O)c1cc2c(cc1Cl)NC(C(Cl)Cl)NS2(=O)=O", "note": "(stereo unspecified)", "normalised cell number": 0.88},
      {"smiles": "CCCOc1ccc2nc(NC(=O)OC)[nH]c2c1", "normalised cell number": 0.2},
      {"smiles": "Cc1cc(C2CCCCC2)n(O)c(=O)c1", "normalised cell number": 0.78},
      {"smiles": "COC(=O)[C@H](Cc1ccccc1)NC(=O)[C@@H](N)CC(=O)O", "note": "(H-Asp-Phe-OMe)", "normalised cell number": 1.01},
      {"smiles": "CC1=CC(=O)c2ccccc2C1=O", "normalised cell number": 1.09},
      {"smiles": "CCOC(=O)C1=C[C@]2(CC)CCCN3CCc4c(n1c1ccccc41)[C@@H]32", "normalised cell number": 1.28}
    ]},
    {"experiment": "EMT-state selective cytotoxicity in co-culture – imaging, PC-3E GFP, TEM4-18 mCherry, primary screen (AID 1345086);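 note: cells exposed to compound for 72 h before imaging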", "conditions": "PC-3E GFP / TEM4-18 mCherry co-culture, imaging cell counts; measured here: mesenchymal TEM4-18 mCherry cell survival; at 1 µM", "values": [
      {"smiles": "O=C(Nc1ccc([N+](=O)[O-])cc1Cl)c1cc(Cl)ccc1O", "normalised cell number": 0.24},
      {"smiles": "CNC[C@H](O)c1cccc(O)c1", "normalised cell number": 1.11},
      {"smiles": "O=NN(CCCl)C(=O)NCCCl", "normalised cell number": 1.2},
      {"smiles": "COc1ccnc(CS(=O)c2nc3ccc(OC(F)F)cc3[nH]2)c1OC", "note": "(stereo unspecified)", "normalised cell number": 1.4},
      {"smiles": "COc1ccc2cc3[n+](cc2c1OC)CCc1cc2c(cc1-3)OCO2", "normalised cell number": 0.69},
      {"smiles": "CN(Cc1cc(Br)cc(Br)c1N)C1CCCCC1", "normalised cell number": 1.33},
      {"smiles": "O=C(NC(Cc1cc(=O)[nH]c2ccccc12)C(=O)O)c1ccc(Cl)cc1", "note": "(stereo unspecified)", "normalised cell number": 0.99},
      {"smiles": "NC(=O)NO", "normalised cell number": 1.1},
      {"smiles": "Cc1ccc(S(=O)(=O)NC(=O)NN2CC3CCCC3C2)cc1", "note": "(stereo unspecified)", "normalised cell number": 0.96},
      {"smiles": "OC[C@H]1O[C@@H](O[C@@H]2[C@@H](CO)O[C@](O)(CO)[C@H]2O)[C@H](O)[C@@H](O)[C@H]1O", "normalised cell number": 1.23},
      {"smiles": "NNc1nncc2ccccc12", "normalised cell number": 1.26},
      {"smiles": "CCOC(=O)C(C)(C)Oc1ccc(Cl)cc1", "normalised cell number": 1.2},
      {"smiles": "CC(=O)Oc1ccccc1C(=O)O", "normalised cell number": 1.08},
      {"smiles": "NC(=O)c1ncn([C@@H]2O[C@H](CO)[C@@H](O)[C@H]2O)n1", "normalised cell number": 0.89},
      {"smiles": "CN(C)c1ccc(C(=C2C=CC(=[N+](C)C)C=C2)c2ccc(N(C)C)cc2)cc1", "normalised cell number": 0.5},
      {"smiles": "Cn1cnc2c1c(=O)[nH]c(=O)n2C", "normalised cell number": 0.9},
      {"smiles": "COc1ccc(CCN(C)CCCC(C#N)(c2ccc(OC)c(OC)c2)C(C)C)cc1OC", "note": "(stereo unspecified)", "normalised cell number": 1.52},
      {"smiles": "O=c1oc2c(O)c(O)cc3c(=O)oc4c(O)c(O)cc1c4c23", "normalised cell number": 0.84},
      {"smiles": "CN(C)CCc1c[nH]c2ccc(CS(=O)(=O)N3CCCC3)cc12", "normalised cell number": 1.02},
      {"smiles": "COc1cc([C@H]2Oc3cc([C@H]4Oc5cc(O)cc(O)c5C(=O)[C@@H]4O)ccc3O[C@@H]2CO)ccc1O", "normalised cell number": 0.88},
      {"smiles": "C/C=C(/C(=C/C)c1ccc(O)cc1)c1ccc(O)cc1", "normalised cell number": 1.55},
      {"smiles": "O=C(O)c1cn(-c2ccc(F)cc2)c2cc(N3CCNCC3)c(F)cc2c1=O", "normalised cell number": "1.04 and 0.87"},
      {"smiles": "CN1C(C(=O)Nc2ccccn2)=C(O)c2sccc2S1(=O)=O", "normalised cell number": 0.93},
      {"smiles": "COC(=O)Nc1nc2ccc(S(=O)c3ccccc3)cc2[nH]1", "note": "(stereo unspecified)", "normalised cell number": 0.95},
      {"smiles": "NCC1CCC(C(=O)O)CC1", "note": "(stereo unspecified)", "normalised cell number": 1.27},
      {"smiles": "NC(CO)C(=O)NNCc1ccc(O)c(O)c1O", "note": "(stereo unspecified)", "normalised cell number": 1.23},
      {"smiles": "Nc1nc(=S)c2[nH]cnc2[nH]1", "normalised cell number": 1.07},
      {"smiles": "O=c1c(-c2ccc(O)cc2)coc2cc(O)cc(O)c12", "normalised cell number": 0.91},
      {"smiles": "CC1(C)NC(=O)N(c2ccc([N+](=O)[O-])c(C(F)(F)F)c2)C1=O", "normalised cell number": 1.43},
      {"smiles": "C1CCC(C(CC2CCCCN2)C2CCCCC2)CC1", "note": "(stereo unspecified)", "normalised cell number": 1.11},
      {"smiles": "N[C@@H](Cc1ccc(O)c(O)c1)C(=O)O", "normalised cell number": 0.89},
      {"smiles": "Cc1oncc1C(=O)Nc1ccc(C(F)(F)F)cc1", "normalised cell number": 0.99},
      {"smiles": "NS(=O)(=O)c1cc2c(cc1Cl)NC(C(Cl)Cl)NS2(=O)=O", "note": "(stereo unspecified)", "normalised cell number": 1.08},
      {"smiles": "CCCOc1ccc2nc(NC(=O)OC)[nH]c2c1", "normalised cell number": 0.21},
      {"smiles": "Cc1cc(C2CCCCC2)n(O)c(=O)c1", "normalised cell number": 1.04},
      {"smiles": "COC(=O)[C@H](Cc1ccccc1)NC(=O)[C@@H](N)CC(=O)O", "note": "(H-Asp-Phe-OMe)", "normalised cell number": 1.24},
      {"smiles": "CC1=CC(=O)c2ccccc2C1=O", "normalised cell number": 1.08},
      {"smiles": "CCOC(=O)C1=C[C@]2(CC)CCCN3CCc4c(n1c1ccccc41)[C@@H]32", "normalised cell number": 0.96}
    ]}
  ]
}
